Assay results reported in PubChem BioAssay (NCATS).
Results filed as inconclusive are left out. A number with no mark means an inactive call. Active and inactive are the calls of the source. Calls come from the whole dose curve; as a rule, active = well fitted cell-killing curve with a large enough effect; inconclusive = small, poorly fitted or top-dose-only effect, or effect the other way; inactive = flat fitted curve, though single readings scatter. Where a SMILES comes first, the peptide text is derived from it. [ ]: non-standard residue; d: D form. Ala(indol-2-yl) = N[C@@H](Cc1cc2ccccc2[nH]1)C(=O)O; Aib = CC(C)(N)C(=O)O
% is set by controls: 0 for no effect and ±100 for the full control effect; potency is the fitted concentration of half-maximal effect.

What follows are compounds tested on PA-1 (assay: Primary qHTS to identify gynecologic anti-cancer compounds using libraries of approved drugs and bioactive compounds (AID 1345084; note: nearly all actives have a fitted effect of over 55% in size)). Details: Gynecologic cancer cell panel viability, ATPlite luminescence, 48 h; series mostly up to 57.5 µM.
Summary of the method: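 Cells, 1,000 per well, plated 16 h, then exposed 48 h at 37 C to compounds. Viability by ATPlite luminescence after 15 min at room temperature.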
With `CCC(C)/C=C(C)/C=C/C1=CC2=C(Cl)C(=O)C(C)(OC(C)=O)C(=O)C2=CO1` (stereo not given) the Potency was “inactive”. `COC1CC(O[C@H]2CC[C@]3(C)C4CC[C@]5(C)[C@@H](C6=CC(=O)OC6)[C@@H](OC(C)=O)C[C@]5(O)C4CC[C@@H]3C2)OC(C)C1O` (stereo not given in full) was tested, and the Potency was 891 nM (active). In the case of `C=C1[C@@H](C)[C@H]2[C@H](Cc3ccccc3)NC(=O)[C@]23OC(=O)/C=C/C(=O)CCC[C@@H](C)C/C=C/[C@H]3[C@@H]1O`, the Potency is reported as 20000 nM (active). With `CC(C)(C)[C@]1(O)C[C@@H]2OC(=O)C[C@@]23C(=O)O[C@@H]2OC(=O)[C@@H](O)[C@]213` the Potency was “inactive”. With `C[C@H]1C/C=C/[C@H]2[C@@H]3O[C@]3(C)[C@@H](C)[C@H]3[C@H](Cc4ccccc4)NC(=O)[C@]32OC(=O)O/C=C/[C@@](C)(O)C1=O` the Potency was 2510 nM (active). For `CNC(=O)c1cc(C#N)cc(C)c1NC(=O)c1cc(Br)nn1-c1ncccc1Cl`, the Potency was “inactive”. `CN[C@@H]1C[C@H]2O[C@@](C)([C@@H]1OC)n1c3ccccc3c3c4c(c5c6ccccc6n2c5c31)C(=O)NC4` was tested, and the Potency was 251 nM (active). For `COC1CC(O[C@H]2CC[C@]3(C=O)C4CC[C@]5(C)[C@@H](C6=CC(=O)OC6)CC[C@]5(O)[C@@H]4CC[C@@H]3C2)OC(C)C1O[C@@H]1O[C@H](CO)[C@@H](O[C@@H]2O[C@H](CO)[C@@H](O)[C@H](O)[C@H]2O)[C@H](O)[C@H]1O` (stereo not given in full), the Potency was 447 nM (active). In the case of `CC[C@@H]1C[C@H]2CC[C@H](O2)[C@H](C)C(=O)O[C@@H](C)C[C@@H]2CC[C@@H](O2)[C@@H](C)C(=O)O[C@H](CC)C[C@H]2CC[C@H](O2)[C@H](C)C(=O)O[C@@H](C)C[C@@H]2CC[C@@H](O2)[C@@H](C)C(=O)O1`, the Potency is reported as 355 nM (active). In the case of `CO[C@@H]1C[C@H](O[C@H]2CC[C@@]3(C)C(CCC4C3CC[C@]3(C)[C@@H](C5=CC(=O)OC5)[C@@H](OC(C)=O)CC43O)C2)O[C@H](C)[C@@H]1O[C@H]1O[C@H](CO[C@@H]2O[C@H](CO)[C@@H](O)[C@H](O)[C@H]2O)[C@@H](O)[C@H](O)[C@H]1O` (stereo not given in full), the Potency is reported as 2000 nM (active). For `CO[C@H]1C[C@H](O[C@H]2CC[C@@]3(C)C(=CCC4C3CC[C@]3(C)[C@@H](C5=CC(=O)OC5)CC[C@]43O)C2)O[C@@H](C)[C@@H]1O[C@@H]1O[C@H](CO[C@@H]2O[C@H](CO)[C@@H](O)[C@H](O)[C@H]2O)[C@@H](O)[C@H](O)[C@H]1O` (stereo not given in full), the activity change, negative = cytotoxicity was 10.4% [at 11.6 µM]. In the case of `C=C1[C@@H](C)[C@H]2[C@H](Cc3ccccc3)NC(=O)[C@]23[C@H](OC(C)=O)/C=C/[C@](C)(O)C(=O)[C@@H](C)C/C=C/[C@H]3[C@@H]1O`, the Potency is reported as 1780 nM (active). In the case of `c1cncc(OC[C@@H]2CCN2)c1`, the Potency is reported as “inactive”. In the case of `CC(=O)OC[C@]12C[C@H](OC(=O)CC(C)C)C(C)=C[C@H]1O[C@@H]1[C@H](O)C[C@@]2(C)[C@]12CO2`, the Potency is reported as 1000 nM (active). In the case of `CNc1ccc2oc(C[C@H]3O[C@@]4(CC[C@H]3C)O[C@H](C(C)C(=O)c3ccc[nH]3)[C@H](C)C[C@H]4C)nc2c1C(=O)O` (stereo not given in full), the Potency is reported as 4470 nM (active). For `C[N@@+]1(CC2CC2)CC[C@]23c4c5ccc(O)c4O[C@H]2C(=O)CC[C@@]3(O)[C@H]1C5`, the Potency was “inactive”. In the case of `COc1ccc2c3c([nH]c2c1)C(C=C(C)C)N1C(=O)C2CCCN2C(=O)C1C3` (stereo not given), the Potency is reported as “inactive”. Work on `CC(C)(NC(=O)[C@@H](N)Cc1ccc(O)cc1)C(=O)N[C@@H](Cc1cc2ccccc2[nH]1)C(=O)N[C@@H](Cc1ccccc1)C(=O)O` (H-Y[Aib][Ala(indol-2-yl)]F-OH) yielded an activity change, negative = cytotoxicity of 2.34% [at 11.6 µM]. In the case of `C[C@]12CC[C@H](O)C[C@H]1CC[C@@H]1[C@@H]2[C@H](O)C(=O)[C@]2(C)[C@@H](c3ccc(=O)oc3)CC[C@]12O`, the Potency is reported as 79.4 nM (active). For `CC[C@H]1C2CC3[C@@H]4N(C)c5ccccc5[C@]45C[C@@H]([C@H]2[C@H]5O)N3[C@@H]1O`, the Potency was “inactive”. With `CC1=C[C@H]2O[C@@H]3C[C@H]4OC(=O)/C=C/C=C/C(=O)OCC/C(C)=C/C(=O)OC[C@@]2(CC1)[C@]4(C)[C@]31CO1` the Potency was 70.8 nM (active). In the case of `C=C(CO)C(=O)O[C@H]1CC(=C)[C@@H]2C[C@H](O)C(=C)[C@@H]2[C@H]2OC(=O)C(=C)[C@@H]21`, the Potency is reported as “inactive”. `O=C(OC[C@H]1O[C@@H](Oc2ccc(O)cc2CO)[C@H](O)[C@@H](O)[C@@H]1O)c1ccccc1` was tested, and the Potency was “inactive”. With `CC[C@@]1(O)C(=O)OCc2c1cc1n(c2=O)Cc2cc3c(OC)cccc3nc2-1` the Potency was 89.1 nM (active). In the case of `CC(=O)OC[C@]12C[C@H](O)C(C)=C[C@H]1O[C@@H]1[C@H](O)[C@@H](O)[C@@]2(C)[C@]12CO2`, the Potency is reported as 2000 nM (active). For `CC[C@H]1C[C@@H]2CC[C@@H](O2)[C@@H](C)C(=O)O[C@H](CC)C[C@H]2CC[C@H](O2)[C@H](C)C(=O)O[C@@H](C)C[C@@H]2CC[C@@H](O2)[C@@H](C)C(=O)O[C@H](CC)C[C@H]2CC[C@H](O2)[C@H](C)C(=O)O1`, the Potency was 178 nM (active). With `CC(=O)OC[C@]12C[C@H](O)C(C)=C[C@H]1O[C@@H]1[C@H](O)[C@@H](OC(C)=O)[C@@]2(C)[C@]12CO2` the Potency was 1780 nM (active). In the case of `C[C@H]1O[C@@H](n2cnc3c(N)ncnc32)C[C@@H]1O`, the Potency is reported as “inactive”. `CO[C@H]1[C@@H](O)[C@@H](C)O[C@@H](O[C@@H]2C=C3C(OC(C)=O)CC4(O)C(CC[C@]5(C)[C@@H](C6=CC(=O)OC6)CC[C@]45O)[C@@]3(C)CC2)[C@@H]1O` (stereo not given in full) was tested, and the Potency was 316 nM (active). For `CN(C)c1cc2c(cc1Sc1nc3c(N)nccc3n1CCNCC(C)(C)C)OCO2`, the Potency was 1410 nM (active).
